The values that follow come from PubChem BioAssay (NCATS).

The structures appear in SMILES notation. “And” between values parts separate entries of the source, which are not always exact repeats. Identical values can stand only once. Results filed as inconclusive are left out. The source made the active and inactive calls. Calls follow the shape of the dose curve; as a rule, active = well fitted cell-killing curve with a large enough effect; inconclusive = small, poorly fitted or top-dose-only effect, or effect the other way; inactive = no such curve, though single readings can be large or run the other way.
Potency is read from the fitted curve at half-maximal effect.

This assay is described as follows: Viability qHTS for spleen associated tyrosine kinase inhibitor (SYKi) drug resistant MV4-11 cells (AID 1963824). Also: nearly all actives have a fitted effect of over 35% in size. Particulars: SYKi-resistant MV4-11 viability, CellTiter-Glo, 72 h; series mostly up to 45 µM; viability, % of control: at the top concentration. From the text: Department of Medicine, Hematology/Oncology
University Hospital Frankfurt, Germany.
Trials have shown promising clinical activity of the selective SYK inhibitor entospletinib in patients with high expressing HOXA9/MEIS1 acute leukemias. As the development of resistance mechanisms is a common problem in the use of targeted drugs, we performed a chemical library screen to identify drug sensitivities in SYK inhibitor resistant AML cells. […] Glucocorticoids are potent immunosuppressants which work in part by inhibiting the transcription of cytokine genes.
Described herein is a viability screen to look for activity in the SYK inhibitor drug resistant cell line against four NCATS compound libraries (MIPE 5.0, NPC, NPACT, and Kinase) totaling 11372 compounds. Active hits were reacquired for confirmation and further secondary assay testing.
SEQUENCE No. (e.g., 1, 2, 3, etc.); […] (e.g., Cells, Incubation, Reagent, etc.); VALUE; DESCRIPTION.
1; Media; 2uL; white, solid-bottom Corning assay plate.
2; Compounds; 23nL; Echo acoustic dispenser.
3; Cell; 5uL; 500 cells per well.
4: Incubation; 72hr; 37 C, 5% CO2, 95% humidity.
5; Reagent; 3uL; CellTiter-Glo reagent (Promega).
6; Incubation; 10min; room temperature.
7; Detection; Luminescence; ViewLux plate reader (PerkinElmer).
NOTES (numbers refer to Sequence numbers above
1. Quantitative high-throughput screening (qHTS) of small molecule compounds was conducted on drug resistant SYKi MV4-11 cell line.
2. Twenty-three nanoliter of small molecule compounds were added to each assay plates using the Echo acoustic dispenser (Beckman Coulter).
3. Cells were seeded into the assay plates at a final density of 500 cells in 5uL of media per well using the Multidrop Combi dispenser.
4. Plates were covered with stainless steel gasketed lids and incubated for 72 hours at standard cell culture conditions.
5. Viability was assessed by adding 3uL of CellTiter-Glo detection reagent (Promega).
6. Plates were covered with gasket lids and incubated for 10 minutes at room temperature.
7. Luminescence was measured on a ViewLux plate reader (PerkinElmer).
On the technique in general: qHTS replaces the single test concentration by a dilution series.
Turning to `CC(C)(N)c1cc(C(=O)N[C@@H]2CCc3ccc(Oc4ccnc5c4CCC(=O)N5)cc3C2)cc(C(F)(F)F)c1`, the Potency was 1.3 µM (active).
Turning to `CCOC(=O)C(=O)CCCCCCl`, the “viability, % of control” value is 83.6% (inactive).
Turning to `Cn1sc(=O)n(Cc2ccccc2)c1=O`, the Potency was 2.91 µM (active).
In the case of `C/C(=C\CCC(C)(O)c1ccc(C)cc1)C(=O)O` (stereo not given), the “viability, % of control” value is 89.1% (inactive).
For `CCC(C)(C)C1CCc2c(sc(NC(=O)c3ccc(Br)cc3)c2C#N)C1` (stereo not given), the “viability, % of control” value is 110% (inactive).
For `C=C1C(=O)OC2CC(C)C(CCC(C)=O)=CCC12` (stereo not given), the Potency was 5.17 µM (active).
Regarding `Cc1nnn(C)c1-c1cnc2c3ccc(C(C)(C)O)cc3n([C@H](c3ccccc3)C3CCOCC3)c2c1`, the Potency is 0.003 µM (active).
For the compound `C#CCN(Cc1cc2c(=O)n(C)c(CN3CCN(C)CC3)nc2cc1Cl)c1ccc(C(=O)NCc2cccnc2)cc1`, the “viability, % of control” value is 2.34% (inactive).
Regarding `CCN(CC)CCNC(=O)c1ccc(N)cc1`, the Potency entry is “inactive”.
Consider `CCCCOC(=O)NC(=O)C1c2ccccc2Oc2ccccc21`, for which the “viability, % of control” value was 101% (inactive).
Same read-out and setting: as for `CC(C)(O[C@@H]1O[C@H](CO)[C@@H](O)[C@H](O)[C@H]1O)C(OC(=O)/C=C\c1ccc(O)cc1)C(=O)OCc1ccc(O[C@@H]2O[C@H](CO)[C@@H](O)[C@H](O)[C@H]2O)cc1` (stereo not given in full), the figure is 31.9% [at 17.3 µM] (inactive).
`Cc1c(NC(=O)c2ccc(C(C)(C)C)cc2)cccc1-c1cn(C)c(=O)c(Nc2ccc(C(=O)N3CCOCC3)cc2)n1`: the Potency was 11.4 µM (active) and 16.6 µM (active).
`O=C(Nc1ncc(SCCN2CCCC2)s1)C1(c2ccc(S(=O)(=O)C3CC3)cc2)CC1C1CCCCC1` (stereo not given): the Potency is 8.2 µM (active).
Still for that read-out and setting: to `COc1c(Nc2ncc(Cl)c(N[C@H]3[C@@H](C(N)=O)[C@@H]4C=C[C@H]3C4)n2)ccc2c1CC[C@@H](N1CCOCC1)CC2` belongs 0.291 µM (active).
The same measure, in the same setting: to `O=C1Cc2c([nH]c3ccc(Br)cc23)-c2ccccc2N1` belongs 5.8 µM (active).
Regarding `COc1c2c(c(C)c3c1C(=O)OC3)OC1(C)CC(O)C34OC(OC)(CCC3(C)C1C2)OC4(C)CO` (stereo not given), the “viability, % of control” value is 77.6% [at 17.3 µM] (inactive).
With `C=CC(=O)N1CCN(C(=O)c2cc(-c3cc(Cl)ccc3Cl)c(Cl)cc2OC)CC1`, the Potency was 6.51 µM (active).
With `C[C@@H]1O[C@@H](O[C@H]2[C@H](OC(=O)[C@]34CCC(C)(C)C[C@H]3C3=CCC5[C@@]6(C)CC[C@H](O[C@@H]7O[C@H](C(=O)O)[C@@H](O)[C@H](O)[C@H]7O[C@@H]7O[C@H](CO)[C@H](O)[C@H](O)[C@H]7O)[C@@](C)(C=O)C6CC[C@@]5(C)[C@]3(C)C[C@H]4O)O[C@H](C)[C@H](O[C@@H]3O[C@H](C)[C@H](O)[C@H](O)[C@H]3O)[C@@H]2O)[C@H](O)[C@H](O)[C@H]1O[C@@H]1OC[C@@H](O)[C@H](O[C@@H]2O[C@H](CO)[C@@H](O)[C@H](O)[C@H]2O)[C@H]1O` (stereo not given in full), the viability, % of control is 5.67% [at 4.97 µM] (inactive).
Still for that read-out and setting: as for `CC1CCN(CCCC(=O)c2ccc(F)cc2)CC1`, the figure is 79.6% (inactive).
Consider `CN1CC[C@H](c2c(O)cc(O)c3c(=O)cc(-c4ccccc4Cl)oc23)[C@H](O)C1`, for which the Potency is 0.299 µM (active).
In the case of `CC1CCCCN1CCCOC(=O)c1ccc(OC2CCCCC2)cc1` (stereo not given), the Potency was 13.3 µM (active).
For `O=C(Nc1ccn(Cc2c(F)cccc2C(F)(F)F)n1)c1c(F)cccc1F`, the viability, % of control is 91.5% [at 9.25 µM] (inactive).
On the same count and under the same terms, to `CC(NC(=O)CC(=O)O)c1nc2ccccc2c(=O)[nH]1` (stereo not given) belongs 74.4% (inactive).
Consider `CN1CCC(NC(=O)c2cc(-c3c(O)cc(O)cc3Oc3ccc([N+](=O)[O-])cc3)on2)CC1`, for which the Potency was 0.103 µM (active).
On to `Nc1ccc(S(=O)(=O)Nc2nccs2)cc1`, for which the Potency entry is “inactive”.
Consider `CCN1CCN(c2cc3c(cc2F)c(=O)c(C(=O)O)cn3C2CC2)CC1`, for which the “viability, % of control” value is 97.5% (inactive).
Take `Nc1nc(Nc2ccc3c(c2)CC[C@@H](N2CCCC2)CC3)nn1-c1cc2c(nn1)-c1ccccc1CCC2`: the Potency was 0.417 µM (active).
Same read-out and setting: as for `N#Cc1ccnc(Nc2cc(C3CCN(C4COC4)CC3)cc(N3CCC(F)(F)C3)n2)c1`, the figure is 2.06 µM (active) and 235 nM (active).
Turning to `CC1(O)CCC2C(C3C1CCC3(C)O)C2(C)C` (stereo not given), the “viability, % of control” value is 72.5% (inactive).
Consider `CCN(CC)CCOc1ccc(Nc2ncc3cc(-c4c(Cl)cccc4Cl)c(=O)n(C)c3n2)cc1`, for which the Potency is 0.118 µM (active).
With `COc1c(OC2OC(CO)C(O)C(O)C2O)ccc(O)c1C(=O)OCc1ccccc1O[C@@H]1O[C@H](CO)[C@@H](O)[C@H](O)[C@H]1O` (stereo not given in full), the “viability, % of control” value is 67.1% [at 17.3 µM] (inactive).
Consider `NCCS`, for which the “viability, % of control” value is 79.3% (inactive).
Turning to `COc1ccc(/C(C)=C/C(=O)O)c(OC)c1`, the “viability, % of control” value is 80.1% (inactive).
As to `Cc1ncc([N+](=O)[O-])n1CC(C)O` (stereo not given), the “viability, % of control” value was 89.2% (inactive).
For the compound `CC(C)n1nc(C#Cc2ccccc2)c2c(N)ncnc21`, the Potency was 8.2 µM (active).
With `CC(O)/C=C/C1(O)C2(C)COC1(C)CC(O)C2` (stereo not given), the “viability, % of control” value was 74.4% (inactive).
Same read-out and setting: as for `CC(C)=CCC/C(C)=C/CC/C(C)=C/CC[C@]1(C)CCc2cc(O)cc(C)c2O1`, the figure is 59.2% [at 17.3 µM] (inactive).
Consider `O=C(NC[C@H](O)CO)c1ccncc1Nc1ccc(I)cc1F`, for which the Potency was 0.166 µM (active).
For `CC(=O)Nc1ccccc1`, the “viability, % of control” value is 113% (inactive).
Take `CCn1c(=O)c2c(nc(C=Cc3ccc(OC)c(OC)c3)n2C)n(CC)c1=O`: the “viability, % of control” value was 92% (inactive).
